These results are taken from PubChem BioAssay (EPA / NIEHS).

Inconclusive results are not listed. Activity calls are given as the source filed them. The calls were made as follows: active = hit-call score of the fitted dose curve at least 0.9, where 1 is the maximum; inconclusive = response in the unintended direction; inactive = score below 0.9.

This assay is described as follows: CCTE_Mundy_HCI_hNP1_CellTiter: CCTE's Cell Titer-Glo 2 Assay in human neuroprogenitor cells for Viability, Mundy Lab (AID 2284241).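 As to AC50: a hit is a drop in ATP luminescence versus DMSO meaning reduced viability.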 The procedure: CCTE_Mundy_HCI_hNP1_CellTiter is a multiplexed, cell-based-readout assay that uses neural stem cells derived from a neuroepithelial cell lineage of WA09 embryonic cells with measurements taken at […] after chemical dosing in a microplate: 96-well plate.CCTE_Mundy_HCI_hNP1_CellTiter is one component of the CCTE_Mundy_HCI_hNP1_CellTiter assay. It measures cell viability related to ATP content using Luminescent Reporter.Data from the assay component CCTE_Mundy_HCI_hNP1_CellTiter was analyzed at the endpoint CCTE_Mundy_HCI_hNP1_CellTiter in the positive analysis fitting direction relative to DMSO as the negative control and baseline of activity. Using a type of viability reporter, loss -of-signal activity can be used to understand viability effects.
Human neural progenitor cells (hNP1) were obtained as cryopreserved cells from ArunA Biomedical, Athens Georgia. Cells are plated on pre-coated poly-L-ornithine/laminin clear bottom and opaque 96 well plates (day 0). Plates are placed in a 37 °C, 5% CO2 incubator for 40 to 44 hours at which time plates are removed from the incubator and 10 uL of a freshly made chemical solution is added to each well. Cell viability was based on number of cells per field or determined in sister plates using the CellTiter-Glo luminescent assay (Promega) which measures the amount of ATP present in each well. Twenty-four hours after chemical treatment, 50ul of CellTiter-Glo assay buffer was added to each well and the plate incubated for 30min at room temperature. Luminescence was then recorded in each well using a FLUOstar Optima plate reader (BMG LABTECH, Cary, NC).
For the compound `ClC1=C(Cl)C2(Cl)C3C(Cl)C=CC3C1(Cl)C2(Cl)Cl` (stereo unspecified), the half-maximal activity concentration (AC50) is 13.4 µM (active).

With `OCCOCCO`, the compound was called inactive.

With `CC(C)COC(=O)c1ccccc1C(=O)OCC(C)C`, the result was inactive.

As for `COC(=O)Nc1nc2ccccc2[nH]1`, the AC50 is 9.91 µM (active).

`[O-][Cl+]O`: the call was inactive.

As for `CC(C)(C)C(O)(CCc1ccc(Cl)cc1)Cn1cncn1` (stereo unspecified), the outcome was inactive.

In the case of `CNC(=O)Oc1cccc2c1OC(C)(C)C2`, the outcome was inactive.

Turning to `Nc1cc(Cl)cc(C(=O)O)c1Cl`, the result was inactive.

In the case of `CCC[CH2][Sn]([Cl])([CH2]CCC)[CH2]CCC`, the AC50 is 0.335 µM (active).

As for `CN(C)[C@@H]1C(=O)C(C(N)=O)=C(O)[C@@]2(O)C(=O)C3=C(O)c4c(O)cccc4[C@@](C)(O)[C@H]3C[C@@H]12`, the result was inactive.

For `COP(=S)(OC)SCN1C(=O)c2ccccc2C1=O`, the call was inactive.
